The panel holds about 79,000 compounds, 15% with a hit somewhere; the sample as a whole holds those more often. Values without a mark were called inactive. The source made the active and inactive calls. No stated cut-off is given here; in the data, active means growth inhibition above about 70%; inactive means the rest.
How the values were obtained:
[1] = NCI Yeast Anticancer Drug Screen. Data for the rad50 strain (AID 155);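 further: 0% = growth of vehicle-only cultures of the same strain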; conditions: S. cerevisiae rad50 strain growth inhibition, hits give high values
Method in brief: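 Vehicle-treated cultures provide the reference for the growth inhibition reported for compound-exposed, repair-deficient yeast.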

[2] = NCI Yeast Anticancer Drug Screen. Data for the mec2-1 strain (AID 157); conditions: S. cerevisiae mec2-1 strain, hits give high values
Method in brief: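 Mutant yeast (mec2-1) grown with compound; growth inhibition relative to vehicle control reported.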

[3] = NCI Yeast Anticancer Drug Screen. Data for the sgs1 mgt1 strain (AID 161);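 further: 0% = growth of cultures given vehicle only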; conditions: S. cerevisiae sgs1 mgt1 strain, hits give high values
Method in brief: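 Percent growth inhibition was derived by comparing compound-exposed mutant yeast with vehicle-exposed cultures. The strain carries alterations in DNA damage repair.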

[4] = NCI Yeast Anticancer Drug Screen. Data for the cln2 rad14 strain (AID 165);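 further: 0% = growth equal to vehicle treated cultures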; conditions: S. cerevisiae cln2 rad14 strain, hits give high values
Method in brief: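 Readout is yeast growth inhibition versus vehicle-treated controls, using a strain with cln2 and rad14 alterations exposed to compound.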

[5] = NCI Yeast Anticancer Drug Screen. Data for the bub3 strain (AID 167); conditions: S. cerevisiae bub3 mutant strain, hits give high values
Method in brief: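 Mutant yeast screening strain plus compound; vehicle-treated cultures serve as the 0% inhibition reference.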

[6] = NCI Yeast Anticancer Drug Screen. Data for the mlh1 rad18 strain (AID 175); conditions: S. cerevisiae mlh1 rad18 strain growth inhibition, hits give high values
Method in brief: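 Genetically defined yeast (DNA repair-deficient) exposed to compounds; growth inhibition determined relative to vehicle.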

[7] = at 5.0 µM (retest, dose inferred, filed as 0.5)
[8] = at 50.0 µM (retest, dose inferred, filed as 5.0)

| Structure (SMILES) | growth inhibition [1, 7] | growth inhibition [1, 8] | growth inhibition ([1]; at 50.0 µM) | growth inhibition [2, 7] | growth inhibition [2, 8] | growth inhibition ([2]; at 50.0 µM) | growth inhibition [3, 7] | growth inhibition [3, 8] | growth inhibition ([3]; at 50.0 µM) | growth inhibition [4, 7] | growth inhibition [4, 8] | growth inhibition ([4]; at 50.0 µM) | growth inhibition [5, 7] | growth inhibition [5, 8] | growth inhibition ([5]; at 50.0 µM) | growth inhibition [6, 7] | growth inhibition [6, 8] | growth inhibition ([6]; at 50.0 µM) |
| --- | --- | --- | --- | --- | --- | --- | --- | --- | --- | --- | --- | --- | --- | --- | --- | --- | --- | --- |
| C=C1C(=O)C23CC[C@H]4C(C)(CCC[C@]4(C)C(=O)O)[C@@H]2CCC1C3 (some centres not stated) | 94% (active) | 99% (active) | 90.5% (active) | 96% (active) | 99% (active) | 93.7% (active) | 93% (active) | 99% (active) | 93% (active) | 72% (active) | 99% (active) | 88.3% (active) | 95% (active) | 99% (active) | 92% (active) | 97% (active) | 99% (active) | 92.7% (active) |
| C(=P(c1ccccc1)(c1ccccc1)c1ccccc1)[P+](c1ccccc1)(c1ccccc1)c1ccccc1 | 98% (active) | 99% (active) | 99.3% (active) | 99% (active) | 100% (active) | 99.3% (active) | 99% (active) | 99% (active) | 99.3% (active) | 98% (active) | 99% (active) | 98.7% (active) | 98% (active) | 99% (active) | 99% (active) | 99% (active) | 99% (active) | 99.2% (active) |
| CCSSC12CCCN1C(=O)C(C)N(C)C2=O (configuration not stated) | 1% | 79% (active) | 77.6% (active) | 9% | 81% (active) | 16.4% | 7% | 49% | 11.6% | 11% | 58% | -61.4% | 0% | 53% | 19.8% | 1% | 84% (active) | 4.5% |
| COc1ccc(C(CC(=O)c2ccc(C)cc2)Sc2ccccc2N)cc1 (configuration not stated) | 46% | 51% | -9.65% | 52% | 52% | 4.5% | -16% | 26% | 26.5% | 44% | 40% | -15.2% | 36% | 17% | 27.5% | 35% | 50% | 8.35% |
| CCCCN(CCC(=O)O)c1ccc(/C=C\c2ccnc3ccccc23)cc1 | 8% | 89% (active) | 94.2% (active) | 6% | 89% (active) | 93.5% (active) | 21% | 90% (active) | 95.6% (active) | 15% | 82% (active) | 88.7% (active) | -2% | 68% | 96.3% (active) | 0% | 89% (active) | 93% (active) |
| Cc1ccc(S(=O)(=O)CC2COC(CS(=O)(=O)c3ccc(C)cc3)CO2)cc1 (configuration not stated) | 2% | 3% | -14.7% | 1% | 6% | 33.7% | 10% | -6% | 3% | 8% | 5% | 33.1% | 2% | 11% | 66.4% | -2% | 1% | 28.8% |
| CCCCCCCCCCCCCCC(=O)OCC[N+](C)(C)C | 33% | 98% (active) | 90.2% (active) | 24% | 98% (active) | 93% (active) | 45% | 99% (active) | 92.8% (active) | 33% | 98% (active) | 85.3% (active) | 44% | 99% (active) | 91.8% (active) | 27% | 97% (active) | 91.2% (active) |
| CCCCCCCN1C(=O)c2ccccc2S1(=O)=O | -2% | 95% (active) | 95.1% (active) | -12% | 76% (active) | 87.3% (active) | 12% | 94% (active) | 86.2% (active) | -4% | 73% (active) | 43% | 14% | 89% (active) | 93.5% (active) | 39% | 96% (active) | 84.8% (active) |
| COc1c(O)cc(C=O)cc1[N+](=O)[O-] | -7% | 14% | 7.3% | 1% | 12% | 2.15% | -1% | 11% | 40.3% | 4% | 20% | 69.2% | -1% | 1% | -9.85% | -4% | 14% | 8.1% |
| COc1ccc(OC)c2c(=S)c3ccccc3[nH]c12 | -1% | 75% (active) | 85.3% (active) | 0% | 44% | 26.2% | -5% | 43% | 60.6% | -5% | -5% | 40.6% | -6% | 37% | 60.2% | -5% | 65% | 91.1% (active) |
| C#CCn1cnc2c(N)ncnc21 | -1% | -11% | 6.75% | 3% | -8% | 15.8% | 5% | -13% | 28.4% | 3% | -6% | 84.2% (active) | -4% | -16% | -6.65% | 2% | -14% | 7.3% |
| CC(=O)Nc1cccc2c1ccc1ccc3ccccc3c12 | 13% | 21% | 77.3% (active) | -1% | 9% | 61.2% | 4% | 20% | 71.2% (active) | -12% | -11% | -3.25% | 3% | -1% | 5.75% | 32% | 52% | 71% (active) |
| CN=S(=O)(OCCCCOS(=O)(=NC)c1ccccc1)c1ccccc1 (configuration not stated) | 16% | 26% | 47.6% | 9% | 8% | -2.25% | 20% | 28% | -18.1% | 8% | 10% | -12.4% | 11% | 10% | -29.3% | 39% | 40% | -52.3% |
| CN(C)c1ccc(/C=C/c2nc3ccccc3s2)cc1 | 8% | 79% (active) | 3.1% | 14% | 60% | 23.6% | -3% | 91% (active) | 4.3% | -3% | 14% | 36.4% | -3% | 1% | -2.45% | 30% | 91% (active) | 83.3% (active) |
| CS(=O)(=O)Nc1ccc(Nc2c3ccccc3nc3ccccc23)cc1 | 13% | 25% | 91.8% (active) | -7% | -11% | 25.6% | 6% | 20% | 14.3% | -14% | -3% | 18.9% | 10% | -2% | 37.9% | 1% | 13% | 35.1% |
| CC(C)CCCC(C)C1CCC2C3CC=C4OC(=O)CCC4(C)C3CCC12C (configuration not stated) | -11% | 88% (active) | 83.4% (active) | -2% | 85% (active) | 91.8% (active) | -35% | 93% (active) | 76.2% (active) | -2% | 93% (active) | 85.2% (active) | -1% | 91% (active) | 86.3% (active) | -1% | 94% (active) | 90.6% (active) |
| CC(=O)OC1COC(n2ccc3cc(Br)c([N+](=O)[O-])cc32)C(OC(C)=O)C1OC(C)=O (configuration not stated) | -16% | 2% | 69.7% | -5% | 8% | 4.55% | -25% | 47% | 78% (active) | -45% | 3% | 5.45% | -23% | 71% (active) | 83.5% (active) | -27% | 36% | 47.9% |
| CCCCCc1[nH]nc(C(=O)OC)c1N=NN1CCOCC1 | 43% | 98% (active) | 99.2% (active) | 91% (active) | 99% (active) | 99.6% (active) | 62% | 99% (active) | 99.5% (active) | 68% | 99% (active) | 99.5% (active) | 81% (active) | 99% (active) | 99.4% (active) | 89% (active) | 99% (active) | 99.5% (active) |
| C[n+]1cc2c3ccccc3ccc2c2ccccc21 | 37% | 79% (active) | 59.3% | 37% | 69% | 53.2% | 32% | 66% | 75.2% (active) | 26% | 45% | 56% | 7% | 57% | 47% | 39% | 83% (active) | 40.3% |

— PubChem BioAssay (NCI)
